From the supplement of paper PMC10849652
Targets with a hit are over-represented here; the source holds about 7,900 in all. About 0.6% of all pairs of compound and target were hits. A number with no mark means an inactive call.

Key:
Test in all cases: log2 fold change, soluble protein after heating vs DMSO (PISA); higher = thermal stabilisation; K562 cells, 10 uM, 30 min; active = over 0.2 and 3.5 SD of the protein, either way, in both replicates (recomputed)
crizotinib = compound: C[C@@H](Oc1cc(-c2cnn(C3CCNCC3)c2)cnc1N)c1c(Cl)ccc(F)c1Cl [crizotinib]
Outline: (§1)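 Quantification of soluble protein used TMTpro 16plex LC-MS/MS, with channel sums equalised. Samples were the supernatant after 21,000xg for 90 min of pooled aliquots from K562 cells (2×10^6 cells/mL) treated with 10 μM compound for 30 min, heated for 3 min over 48°C-58°C, and extracted in PBS with 0.5% NP-40 at 4°C. Values, from duplicates, describe thermal stability against control samples on a log2 fold-change scale.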

tozasertib = compound: Cc1cc(Nc2cc(N3CCN(C)CC3)nc(Sc3ccc(NC(=O)C4CC4)cc3)n2)n[nH]1 [tozasertib]
Outline: as §1

doramapimod = compound: Cc1ccc(-n2nc(C(C)(C)C)cc2NC(=O)Nc2ccc(OCCN3CCOCC3)c3ccccc23)cc1 [doramapimod]
Outline: as §1

[1] = compound: CS(=O)(=O)c1ccc(-c2cnc(N)c(C(=O)Nc3ccccc3)n2)cc1
Outline: as §1

[2] = compound: C[C@@H]1COCCN1C2=NC(=NC(=C2)C3(CC3)S(=O)(=O)C)C4=C5C=CNC5=CC=C4
Outline: as §1

duvelisib = compound: C[C@H](Nc1ncnc2nc[nH]c12)c1cc2cccc(Cl)c2c(=O)n1-c1ccccc1 [duvelisib]
Outline: as §1

gandotinib = compound: Cc1cc(Nc2cc(CN3CCOCC3)c3nc(C)c(Cc4ccc(Cl)cc4F)n3n2)n[nH]1 [gandotinib]
Outline: as §1

[3] = compound: Cc1cc(SCc2sc(-c3ccc(C(F)(F)F)cc3)nc2C)ccc1OCC(=O)O
Outline: as §1

ispinesib = compound: Cc1ccc(C(=O)N(CCCN)[C@@H](c2nc3cc(Cl)ccc3c(=O)n2Cc2ccccc2)C(C)C)cc1 [ispinesib]
Outline: as §1

[4] = compound: C[C@H](C1=CC=C(C=C1)C(=O)NC2=C3C=CNC3=NC=C2)N
Outline: as §1

Chain of UniProt O15121 (O15121 whole entry, looked up): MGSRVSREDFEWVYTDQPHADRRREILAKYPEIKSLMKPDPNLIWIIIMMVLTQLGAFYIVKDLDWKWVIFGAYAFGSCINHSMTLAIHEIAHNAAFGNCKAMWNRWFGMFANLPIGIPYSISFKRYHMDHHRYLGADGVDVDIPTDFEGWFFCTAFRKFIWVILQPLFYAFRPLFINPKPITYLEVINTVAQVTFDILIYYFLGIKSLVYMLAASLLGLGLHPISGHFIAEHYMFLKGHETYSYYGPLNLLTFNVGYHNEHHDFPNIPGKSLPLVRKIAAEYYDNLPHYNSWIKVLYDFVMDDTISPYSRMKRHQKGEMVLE
Chain of UniProt Q6P1L5 (Q6P1L5 whole entry, looked up): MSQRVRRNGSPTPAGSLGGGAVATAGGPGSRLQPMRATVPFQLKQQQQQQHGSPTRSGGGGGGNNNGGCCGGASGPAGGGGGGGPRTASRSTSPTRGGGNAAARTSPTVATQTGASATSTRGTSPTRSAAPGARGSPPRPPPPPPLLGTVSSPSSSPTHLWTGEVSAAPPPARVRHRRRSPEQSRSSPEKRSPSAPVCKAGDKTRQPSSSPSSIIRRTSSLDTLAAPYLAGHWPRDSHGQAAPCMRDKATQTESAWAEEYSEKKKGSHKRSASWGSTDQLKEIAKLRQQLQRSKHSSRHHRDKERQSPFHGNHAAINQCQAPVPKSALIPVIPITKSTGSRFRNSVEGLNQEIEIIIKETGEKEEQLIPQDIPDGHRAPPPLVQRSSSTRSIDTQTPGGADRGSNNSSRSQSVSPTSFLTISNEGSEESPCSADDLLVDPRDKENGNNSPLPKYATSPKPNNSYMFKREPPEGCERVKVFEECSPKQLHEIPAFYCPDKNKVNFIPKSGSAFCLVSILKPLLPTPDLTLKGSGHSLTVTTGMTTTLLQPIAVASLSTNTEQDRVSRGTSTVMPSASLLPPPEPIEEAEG
Chain of UniProt Q16531 (Q16531 whole entry, looked up): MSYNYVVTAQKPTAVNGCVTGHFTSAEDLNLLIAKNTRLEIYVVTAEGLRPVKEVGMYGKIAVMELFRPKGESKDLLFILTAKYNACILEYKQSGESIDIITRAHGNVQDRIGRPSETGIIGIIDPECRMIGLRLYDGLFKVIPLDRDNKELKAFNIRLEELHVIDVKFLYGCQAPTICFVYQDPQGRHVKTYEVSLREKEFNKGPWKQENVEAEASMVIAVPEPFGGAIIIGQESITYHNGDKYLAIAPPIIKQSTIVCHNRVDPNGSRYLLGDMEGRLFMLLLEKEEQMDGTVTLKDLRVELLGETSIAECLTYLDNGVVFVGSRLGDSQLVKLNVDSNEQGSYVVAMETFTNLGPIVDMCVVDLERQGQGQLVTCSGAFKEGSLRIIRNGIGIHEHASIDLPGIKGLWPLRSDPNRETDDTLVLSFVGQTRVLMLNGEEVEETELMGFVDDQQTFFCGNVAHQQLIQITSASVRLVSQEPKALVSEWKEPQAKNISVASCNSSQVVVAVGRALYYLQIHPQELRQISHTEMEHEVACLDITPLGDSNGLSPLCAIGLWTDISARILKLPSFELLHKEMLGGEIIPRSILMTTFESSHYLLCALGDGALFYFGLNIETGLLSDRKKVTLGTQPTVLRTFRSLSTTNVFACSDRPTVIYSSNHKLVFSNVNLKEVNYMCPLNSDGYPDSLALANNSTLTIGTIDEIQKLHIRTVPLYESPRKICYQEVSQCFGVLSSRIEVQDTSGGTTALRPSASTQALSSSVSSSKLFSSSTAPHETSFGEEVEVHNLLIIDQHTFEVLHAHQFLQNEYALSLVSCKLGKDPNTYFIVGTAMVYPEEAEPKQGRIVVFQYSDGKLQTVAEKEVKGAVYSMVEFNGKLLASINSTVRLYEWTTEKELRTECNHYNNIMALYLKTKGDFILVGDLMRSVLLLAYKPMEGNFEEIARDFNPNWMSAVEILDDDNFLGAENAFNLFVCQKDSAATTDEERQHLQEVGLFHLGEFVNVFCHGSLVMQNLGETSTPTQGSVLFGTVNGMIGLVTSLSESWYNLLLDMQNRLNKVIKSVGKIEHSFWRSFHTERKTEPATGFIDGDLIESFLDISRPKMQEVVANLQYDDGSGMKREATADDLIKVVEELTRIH
Chain of UniProt Q8TEH3 (Q8TEH3 whole entry, looked up): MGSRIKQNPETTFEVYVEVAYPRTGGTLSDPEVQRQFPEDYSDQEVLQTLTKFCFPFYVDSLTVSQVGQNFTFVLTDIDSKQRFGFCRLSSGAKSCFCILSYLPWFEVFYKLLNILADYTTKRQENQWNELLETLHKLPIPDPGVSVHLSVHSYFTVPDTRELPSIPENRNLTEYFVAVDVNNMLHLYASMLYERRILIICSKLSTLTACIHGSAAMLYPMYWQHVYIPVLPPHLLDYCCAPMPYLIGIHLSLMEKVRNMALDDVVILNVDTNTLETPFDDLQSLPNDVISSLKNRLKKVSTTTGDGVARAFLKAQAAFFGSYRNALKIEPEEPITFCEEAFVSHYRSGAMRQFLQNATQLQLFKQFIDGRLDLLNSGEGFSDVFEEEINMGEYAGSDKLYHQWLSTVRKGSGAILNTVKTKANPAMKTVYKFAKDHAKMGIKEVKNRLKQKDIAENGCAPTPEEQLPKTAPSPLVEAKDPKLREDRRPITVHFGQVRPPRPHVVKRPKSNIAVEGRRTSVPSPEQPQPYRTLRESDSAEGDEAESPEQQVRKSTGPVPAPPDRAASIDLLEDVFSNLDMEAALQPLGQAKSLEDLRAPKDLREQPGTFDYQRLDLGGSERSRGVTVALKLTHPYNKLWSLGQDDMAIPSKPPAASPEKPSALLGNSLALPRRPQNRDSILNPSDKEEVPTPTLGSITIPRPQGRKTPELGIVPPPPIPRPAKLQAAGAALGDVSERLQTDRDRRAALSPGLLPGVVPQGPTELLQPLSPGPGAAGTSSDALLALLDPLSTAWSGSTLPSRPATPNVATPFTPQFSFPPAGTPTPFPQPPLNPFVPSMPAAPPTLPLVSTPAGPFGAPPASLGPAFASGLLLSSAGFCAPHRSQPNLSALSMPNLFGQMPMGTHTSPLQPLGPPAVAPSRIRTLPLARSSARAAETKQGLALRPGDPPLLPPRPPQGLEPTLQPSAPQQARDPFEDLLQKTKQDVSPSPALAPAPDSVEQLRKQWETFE
Chain of UniProt Q86YN1 (Q86YN1 whole entry, looked up): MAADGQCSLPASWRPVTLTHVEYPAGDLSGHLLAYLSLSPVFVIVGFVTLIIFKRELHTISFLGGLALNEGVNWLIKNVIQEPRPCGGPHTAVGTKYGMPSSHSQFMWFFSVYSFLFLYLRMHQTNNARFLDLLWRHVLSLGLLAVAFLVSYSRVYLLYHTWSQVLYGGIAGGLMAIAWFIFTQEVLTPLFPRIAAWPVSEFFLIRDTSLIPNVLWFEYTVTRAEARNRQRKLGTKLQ
Chain of UniProt Q6UX07 (Q6UX07 whole entry, looked up): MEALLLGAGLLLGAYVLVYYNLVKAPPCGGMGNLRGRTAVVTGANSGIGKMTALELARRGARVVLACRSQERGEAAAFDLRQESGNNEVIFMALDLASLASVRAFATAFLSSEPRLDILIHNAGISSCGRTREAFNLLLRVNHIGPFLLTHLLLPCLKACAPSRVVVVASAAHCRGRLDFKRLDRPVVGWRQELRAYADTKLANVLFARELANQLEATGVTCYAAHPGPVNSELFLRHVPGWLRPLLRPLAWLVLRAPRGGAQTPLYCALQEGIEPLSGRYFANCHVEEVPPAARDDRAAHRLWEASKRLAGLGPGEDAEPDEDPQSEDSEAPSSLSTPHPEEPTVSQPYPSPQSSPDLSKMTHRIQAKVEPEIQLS
Chain of UniProt P0CG12 (P0CG12 whole entry, looked up): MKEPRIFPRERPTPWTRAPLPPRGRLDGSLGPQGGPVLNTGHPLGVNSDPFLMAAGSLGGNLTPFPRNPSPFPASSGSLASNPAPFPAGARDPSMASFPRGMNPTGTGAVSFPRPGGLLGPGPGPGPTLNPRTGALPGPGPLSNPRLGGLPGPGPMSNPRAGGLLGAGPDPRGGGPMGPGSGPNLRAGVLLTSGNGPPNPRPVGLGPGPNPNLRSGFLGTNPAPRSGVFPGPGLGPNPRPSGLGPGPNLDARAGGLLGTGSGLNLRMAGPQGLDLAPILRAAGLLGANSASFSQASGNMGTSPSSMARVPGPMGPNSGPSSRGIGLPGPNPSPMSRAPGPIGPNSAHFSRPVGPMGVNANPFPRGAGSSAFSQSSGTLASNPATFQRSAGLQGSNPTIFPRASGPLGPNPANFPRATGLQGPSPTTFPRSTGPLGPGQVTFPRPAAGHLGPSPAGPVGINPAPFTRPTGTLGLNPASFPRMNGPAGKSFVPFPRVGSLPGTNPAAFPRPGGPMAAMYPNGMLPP
Chain of UniProt Q9UER7 (Q9UER7 whole entry, looked up): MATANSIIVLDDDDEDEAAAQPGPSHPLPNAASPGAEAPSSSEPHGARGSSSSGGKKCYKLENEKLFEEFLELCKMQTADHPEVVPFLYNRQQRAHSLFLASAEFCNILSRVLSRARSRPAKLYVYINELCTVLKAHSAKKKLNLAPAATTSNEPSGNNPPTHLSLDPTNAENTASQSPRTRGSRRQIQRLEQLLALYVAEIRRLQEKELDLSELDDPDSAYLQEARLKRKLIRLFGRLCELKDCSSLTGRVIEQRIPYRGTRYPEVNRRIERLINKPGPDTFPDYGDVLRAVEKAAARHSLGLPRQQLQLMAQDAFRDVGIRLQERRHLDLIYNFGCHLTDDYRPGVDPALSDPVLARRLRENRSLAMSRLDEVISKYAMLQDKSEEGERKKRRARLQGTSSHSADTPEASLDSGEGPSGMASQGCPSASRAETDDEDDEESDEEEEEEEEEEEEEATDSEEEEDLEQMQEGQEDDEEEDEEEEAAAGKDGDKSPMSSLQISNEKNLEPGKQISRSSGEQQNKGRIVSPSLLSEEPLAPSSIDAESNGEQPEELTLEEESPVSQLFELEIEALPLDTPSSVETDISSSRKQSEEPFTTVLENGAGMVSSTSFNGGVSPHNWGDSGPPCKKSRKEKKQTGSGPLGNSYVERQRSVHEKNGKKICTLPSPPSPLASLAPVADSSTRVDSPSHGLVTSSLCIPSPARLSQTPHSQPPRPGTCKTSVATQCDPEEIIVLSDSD

| Target | log2 fold change (crizotinib) | log2 fold change (tozasertib) | log2 fold change (doramapimod) | log2 fold change [1] | log2 fold change [2] | log2 fold change (duvelisib) | log2 fold change (gandotinib) | log2 fold change [3] | log2 fold change (ispinesib) | log2 fold change [4] |
| --- | --- | --- | --- | --- | --- | --- | --- | --- | --- | --- |
| DENND1A isoform 6 (UniProt Q8TEH3) | -0.231 | -0.093 | 0.374 | – | – | – | – | – | – | – |
| DCAF4 (UniProt Q8WV16) | – | – | – | -0.06 | 0.032 | -0.302 | 0.07 | -0.056 | -0.165 | – |
| FADS1 (UniProt F5GYH4) | -0.079 | -0.262 | 0.106 | – | – | – | – | – | – | – |
| DDX46, A0A0C4DG89 | – | – | – | – | -0.009 | – | – | – | – | – |
| DNAJB1 (UniProt M0R128) | – | -0.082 | – | – | – | – | – | – | – | -0.018 |
| ENTR1 (UniProt Q96C92) | – | – | – | – | – | 0.003 | – | 0.048 | – | – |
| DLK1 (UniProt P80370) | -0.108 | – | 0.002 | – | -0.151 | -0.173 | – | -0.058 | – | -0.133 |
| ELOVL5 isoform 2 (UniProt Q9NYP7) | – | -0.01 | – | 0.038 | 0.048 | 0.074 | -0.34 | 0.082 | -0.311 | -0.004 |
| F2RL3 (UniProt Q96RI0) | – | -0.163 | – | – | – | 0.081 | – | -0.059 | 0.004 | -0.159 |
| ELOVL7 (UniProt A1L3X0) | – | -0.018 | – | – | 0.088 | -0.016 | – | 0.025 | – | 0.037 |
| EPHX2 (UniProt E5RI53) | – | – | – | – | 0.067 | – | – | – | – | – |
| DERPC (UniProt P0CG12) | 0.029 | – | -0.099 | – | – | 0.191 | 0.006 | -0.113 | 0.07 | – |
| FAM135A (UniProt Q9P2D6) | – | – | – | 0.087 | 0.038 | – | – | – | – | – |
| DOP1A (UniProt Q5JWR5) | – | – | – | – | 0.007 | – | – | – | – | – |
| DHRS13 (UniProt Q6UX07) | 0.127 | 0.104 | 0.123 | 0.107 | – | -0.013 | 0.064 | 0.139 | -0.034 | 0.058 |
| FAM117B (UniProt Q6P1L5) | 0.563 | -0.175 | 0.21 | – | 0.007 | -0.381 | -0.164 | 0.257 | -0.057 | -0.021 |
| CTSS (UniProt P25774) | 0.063 | -0.114 | 0.043 | -0.007 | – | 0.01 | 0.018 | 0.045 | 0.049 | 0.059 |
| EID1 (UniProt Q9Y6B2) | – | -0.142 | – | -0.14 | -0.424 | – | 0.275 | – | – | – |
| CYP24A1 (UniProt Q07973) | -0.043 | -0.05 | 0.283 | – | – | -0.079 | 0.535 | -0.13 | -0.244 | – |

| Target | log2 fold change (crizotinib) | log2 fold change (tozasertib) | log2 fold change (doramapimod) | log2 fold change [1] | log2 fold change [2] | log2 fold change (duvelisib) | log2 fold change (gandotinib) | log2 fold change [3] | log2 fold change (ispinesib) | log2 fold change [4] |
| --- | --- | --- | --- | --- | --- | --- | --- | --- | --- | --- |
| EPHB4 (UniProt P54760) | – | – | – | 0.15 | – | – | – | – | -0.016 | – |
| DEGS1 (UniProt O15121) | – | -0.07 | – | 0.064 | 0.062 | -0.017 | 0.138 | -0.078 | – | -0.047 |
| EEF1D isoform 3 (UniProt P29692) | – | 0.212 | – | – | – | – | – | – | – | – |
| CWF19L2 (UniProt Q2TBE0) | -0.034 | -0.016 | -0.021 | -0.024 | – | -0.1 | 0.777 (active) | -0.001 | -0.115 | 0.027 |
| EEF2K (UniProt O00418) | – | – | – | – | -0.044 | – | 0.13 | – | -0.208 | 0.4 |
| DNAL1 (UniProt Q4LDG9) | -0.035 | – | -0.067 | – | 0.011 | -0.013 | – | -0.102 | -0.082 | 0.025 |
| DOLPP1 (UniProt Q86YN1) | -0.082 | 0.038 | -0.026 | – | – | – | – | – | 0.358 (active) | -0.135 |
| EIF4G1 (UniProt Q04637) | – | -0.051 | – | – | – | -0.111 | -0.082 | 0.227 | – | 0.184 |
| ERF (UniProt P50548) | – | -1.2 (active) | – | 0.173 | -0.05 | – | -0.29 | – | – | – |
| FAM160A2 isoform 2 (UniProt Q8N612) | -0.004 | -0.28 | -0.003 | – | 0.042 | 0.179 | 0.115 | 0.212 | -0.192 | -0.041 |
| DDB1 isoform 2 (UniProt Q16531) | – | – | – | 0.009 | 0.118 | – | -0.228 | – | – | – |
| DAXX (UniProt Q9UER7) | 0.098 | -0.167 | 0 | 0.154 | – | -0.001 | 0.313 | 0.006 | -0.062 | 0.106 |
| DCAF12 (UniProt Q5T6F0) | – | – | – | -0.101 | – | – | -0.735 (active) | – | – | – |
| FAM241A (UniProt Q8N8J7) | 0.117 | -0.027 | -0.018 | -0.235 | – | -0.016 | -0.077 | -0.034 | -0.069 | -0.007 |
| EIF2AK3 (UniProt Q9NZJ5) | -0.062 | -0.359 | 0.032 | – | 0.181 | 0.031 | -0.113 | 0.188 | – | 0.109 |
| DBNL (UniProt Q9UJU6) | – | – | – | – | – | – | – | – | – | -0.166 |
| EHBP1 (UniProt Q8NDI1) | – | 0.043 | – | – | – | – | 0.015 | – | – | 0.158 |
| EDRF1 (UniProt Q3B7T1) | – | – | – | 0.024 | 0.055 | 0.129 | 0.098 | 0.134 | -0.24 | -0.008 |
| DENND10 (UniProt Q8TCE6) | – | -0.063 | – | 0.046 | 0.298 (active) | 0.044 | – | 0.03 | -0.021 | -0.015 |
